Assay results as given in PubChem BioAssay (NCATS).
Results filed as inconclusive are left out. A call without a number means that no potency is given here. Values without a mark were called inactive. The source made the active and inactive calls. Calls follow the shape of the dose curve; as a rule, active = well fitted inhibition curve with a large enough effect; inconclusive = small, poorly fitted or top-dose-only effect; inactive = flat fitted curve, though single readings scatter.
Potency is read from the fitted curve at half-maximal effect.

These compounds were tested against Glutathione peroxidase 1 (Homo sapiens) (UniProt P07203) (assay: Primary qHTS Assay for Inhibitors of Recombinant Selenoprotein Glutathione Peroxidase 1 (GPX1) (AID 1845191; also: nearly all actives have a fitted effect of over 65% in size)). Conditions: recombinant GPX1, GR-coupled NADPH fluorescence, 15 min; series mostly up to 48.8 µM; activity, negative = inhibition: at the top concentration.
Chain of Glutathione peroxidase 1 (Homo sapiens) (P07203 whole entry, looked up): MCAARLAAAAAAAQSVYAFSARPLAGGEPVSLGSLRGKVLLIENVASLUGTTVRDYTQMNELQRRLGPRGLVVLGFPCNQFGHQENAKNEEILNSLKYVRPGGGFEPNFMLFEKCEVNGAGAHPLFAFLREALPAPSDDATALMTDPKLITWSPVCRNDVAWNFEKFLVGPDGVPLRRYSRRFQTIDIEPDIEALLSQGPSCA
Source text: Assay Provider: Elias S.J. Arner MD PhD.
Department of Medical Biochemistry and Biophysics
Karolinska Institutet, Solna, Stockholm, Sweden
Selenoprotein glutathione peroxidases (GPX), like the ubiquitously expressed GPX1 and the ferroptosis modulator GPX4, enact their antioxidant activities by reducing hydroperoxides using glutathione. […] GPX1 and GPX4 inhibitors have thus shown promise as anti-cancer agents. Existing inhibitors are often promiscuous, or modulate GPX activity only indirectly, so novel direct inhibitors identified through screening against GPX1 and GPX4 could be valuable. Here, we developed optimized glutathione reductase (GR)-coupled GPX assays for the biochemical high-throughput screen (HTS) of almost 12,000 compounds with known mechanisms of action. Initial hits were triaged using a GR counter-screen, assessed for isoform specificity using a separate GPX2 assay, and were assessed for general selenocysteine-targeting activity using a thioredoxin reductase (TXNRD1) assay. With this suite of assays, we identified novel GPX1/GPX2- and GPX4-specific inhibitors and can here present a validated pipeline for future discovery research for selenoprotein-targeting agents.
SEQUENCE No. (e.g., 1, 2, 3, etc.); […] (e.g., Cells, Incubation, Reagent, etc.); VALUE; DESCRIPTION.
1; Reagent 1; 3 uL; GPx1 enzyme or no enzyme control in 1536-well, black, solid Greiner assay plate.
2; Compound; 25 nL; Kalypsis pin tool (Wako USA) equipped with a 1536-well pin head.
3; Incubation; 30 min; room temperature.
4; Reagent 2; 1 uL; 10 nM GPX1, 1 mM GSH, 0.5 mM CHP, 0.5 mM NADPH, 100 nM GR, 0.01% BSA substrate
5; Detection; Fluorescence; ViewLux microplate reader, excitation 340 nm and emission 450 nm.
6; Incubation; 15 min; room temperature.
7; Detection; Fluorescence; ViewLux microplate reader, excitation 340 nm and emission 450 nm.
NOTES (numbers refer to Sequence numbers above)
1. 3 uL of 16.66 nM GPX1 and 0.016% BSA in assay buffer (50 mM Tris-HCl, 2 mM EDTA (pH 7.5), 150 mM NaCl) was added to columns 3-48 of 1536-well assay plates using a BioRAPTR Flying Reagent Dispenser (Let's Go Robotics (LGR), Carlsbad, CA). A no-enzyme control (0.01% BSA in TES assay buffer) was added to columns 1-2.
2. 25 nL of test compounds and DMSO controls were added to each well with a pin tool (Kalypsys).
3. The assay plates were incubated for 30 minutes at room temperature.
4. 1 uL of master mix (500 nM glutathione reductase (GR), 5 mM reduced glutathione (GSH), 2.5 mM NADPH in assay buffer) was added. 1 uL of cumene hydroperoxide (CHP) ([2.5 mM] in 50% EtOH) was then added within 5 minutes to initiate the reaction. Final concentrations were: 10 nM GPX1, 1 mM GSH, 0.5 mM CHP, 0.5 mM NADPH, 100 nM GR, 0.01% BSA.
5. Initial fluorescence readout (t=0) at 340/450 nm was measured using a ViewLux multimodal detector (PerkinElmer, Waltham, MA).
7. Endpoint fluorescence readout (t=15) at 340/450 nm was measured 15 min after room temperature incubation.
With `CN(C)CCCN1c2ccccc2Sc2ccccc21` the Potency was “inactive”. For `C[N+](C)(C)CCOC(=O)CCC(=O)OCC[N+](C)(C)C`, the Potency was “inactive”. With `CCCCNc1ccc(C(=O)OCCN(C)C)cc1` the Potency was “inactive”. With `CC1=NS(=O)(=O)c2cc(Cl)ccc2N1` the Potency was “inactive”. In the case of `CC(C)(Oc1ccc(CCNC(=O)c2ccc(Cl)cc2)cc1)C(=O)O`, the Potency is reported as “inactive”. `OCCN1CCN(CCCN2c3ccccc3C=Cc3ccccc32)CC1` was tested, and the Potency was “inactive”. For `Cc1ccc(/C(=C\CN2CCCC2)c2ccccn2)cc1`, the Potency was “inactive”. `CN1C(=O)CC[C@H]1c1cccnc1` was tested, and the “outcome” value was “inactive”. `CCOC(=O)c1cnc2c(cnn2CC)c1NN=C(C)C` was tested, and the “outcome” value was “inactive”. With `CN(C)C/C=C(/c1ccc(Br)cc1)c1cccnc1` the “outcome” value was “inactive”. `COC(=O)[C@H]1[C@H]2C[C@@H]3c4[nH]c5cc(OC)ccc5c4CCN3C[C@H]2C[C@@H](OC(=O)c2cc(OC)c(OC)c(OC)c2)[C@@H]1OC` was tested, and the Potency was “inactive”. In the case of `Cc1cccc(C)c1NC(=O)C(C)N` (stereo not given), the Potency is reported as “inactive”. `CC(C)NNC(=O)c1ccncc1` was tested, and the “activity, negative = inhibition” value was 2.29%. With `CC(C)NCC(O)c1cc(O)cc(O)c1` (stereo not given) the “activity, negative = inhibition” value was -25%. With `CN(C)CC[C@@H](c1ccc(Br)cc1)c1ccccn1` the “outcome” value was “inactive”. For `Brc1c(NC2=NCCN2)ccc2nccnc12`, the Potency was “inactive”. In the case of `CCN1CCc2nc(N)oc2CC1`, the “activity, negative = inhibition” value is reported as -24.9%. For `CCCN(CCC)C(=O)C(CCC(=O)O)NC(=O)c1ccccc1` (stereo not given), the Potency was “inactive”. In the case of `COc1cc(Cc2cnc(N)nc2N)cc(OC)c1OC`, the Potency is reported as “inactive”. `Cc1ccc(S(=O)(=O)NC(=O)NN2CCCCCC2)cc1` was tested, and the Potency was “inactive”. `CC(=O)OCC1=C(C(=O)O)N2C(=O)[C@@H](NC(=O)Cc3cccs3)[C@H]2SC1` was tested, and the Potency was 10.1 µM (active). `CCn1ccnc1CC1COc2ccccc2O1` (stereo not given) was tested, and the “outcome” value was “inactive”. With `Nc1c2c(nc3ccccc13)CCCC2O` (stereo not given) the “activity, negative = inhibition” value was -21.8%. With `Cc1nc2c([nH]1)c(=O)n(C)c(=O)n2Cc1ccco1` the “activity, negative = inhibition” value was 2.5%. In the case of `Cc1cc(C)c(/C=C2\C(=O)Nc3ccccc32)[nH]1`, the Potency is reported as “inactive”. With `COc1ccc(CCN(C)CCCC(C#N)(c2cc(OC)c(OC)c(OC)c2)C(C)C)cc1OC` (stereo not given) the Potency was “inactive”. In the case of `Nc1ncn([C@@H]2O[C@H](CO)[C@@H](O)[C@H]2O)c(=O)n1`, the Potency is reported as “inactive”. With `Cc1ccc(Cl)c(Nc2ccccc2C(=O)O)c1Cl` the Potency was “inactive”. For `CCCN(CCC)CCc1cccc2c1CC(=O)N2`, the Potency was “inactive”. `C[C@]12CC[C@@H]3c4ccc(O)cc4C[C@@H](CCCCCCCCCS(=O)CCCC(F)(F)C(F)(F)F)[C@H]3[C@@H]1CC[C@@H]2O` (stereo not given in full) was tested, and the Potency was “inactive”. With `CCCCNc1c(C(=O)OCC)c(C)nc2c1cnn2CC` the “activity, negative = inhibition” value was -18.6%. With `NC1=NCC2c3ccccc3Cc3ccccc3N12` (stereo not given) the Potency was “inactive”. For `NC(=O)c1ncn([C@@H]2O[C@H](CO)[C@@H](O)[C@H]2O)c1O`, the Potency was “inactive”. For `CCCOc1ccccc1-c1nc2n[nH]nc2c(=O)[nH]1`, the “outcome” value was “inactive”. In the case of `COCCOC(=O)C1=C(C)NC(C)=C(C(=O)OC(C)C)C1c1cccc([N+](=O)[O-])c1` (stereo not given), the Potency is reported as “inactive”. `CCC(=O)c1ccc2c(c1)N(CCCN(C)C)c1ccccc1S2` was tested, and the Potency was “inactive”. With `COc1cc(C(=O)OCCCN2CCCN(CCCOC(=O)c3cc(OC)c(OC)c(OC)c3)CC2)cc(OC)c1OC` the Potency was “inactive”. With `CCCN1C[C@H](CSC)C[C@@H]2c3cccc4[nH]cc(c34)C[C@H]21` the Potency was “inactive”. In the case of `C[N+](C)(C)CCOC(N)=O`, the Potency is reported as “inactive”. For `CCNC(=O)N1CCN(CCCC(c2ccc(F)cc2)c2ccc(F)cc2)CC1`, the “outcome” value was “inactive”.
